# Assay outcomes (PubChem BioAssay)
# Rows were chosen to be rich in hits. Some 13% of all compounds tested hit in one or more screens of this group.
# miR-21 reporter = qHTS Assay for Modulators of miRNAs and/orActivators of miR-21; HeLa miR-21 FLuc reporter, luciferase, 48 h; Potency, µM (series often up to 38.3 µM), without a hit: at the top dose activity change, positive = activation, hits mostly activators; 340,000 tested, under 10 active;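 also: % of control where 0% means no effect; miR-21 action dims this reporter so a rising signal means less miR-21 action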
#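 Compounds were titrated across several concentrations (up to approximately 40 uM) and incubated 48 hours with HeLa miR-21-FLuc reporter cells (miR-21 target sequence downstream of FLuc, endogenous miR-21). Readout was firefly luciferase luminescence after lytic detection reagent.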
# KDM4E inh = qHTS Assay for Inhibitors of Human Jumonji Domain Containing 2E (JMJD2E) | Lysine-specific demethylase 4E (Homo sapiens), B2RXH2 | JMJD2E catalytic domain, FDH-coupled NADH fluorescence (FDH is formaldehyde dehydrogenase) | Potency, µM (titrated, usually from 57.1 µM), inactives show at the highest dose activity change, negative = inhibition, most hits filed as inhibitors | hit rate 1.6% among 230,000 | AID 2147, 2009; active = well fitted inhibition curve with a large enough effect, not every such curve was filed as active; inconclusive = small, poorly fitted or top-dose-only effect, or another doubt; inactive = no such curve, though single readings can be large or run the other way;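 also: potency is read from the fitted curve at half-maximal effect; 0% = wells with enzyme and -100% = buffer wells without enzyme; nearly all actives have a fitted effect of over 50% in size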
# ALDH1A1 inh = qHTS Assay for Inhibitors of Aldehyde Dehydrogenase 1 (ALDH1A1); hit rate 7.3% among 220,000; Purified ALDH1A1, NADH fluorescence, propionaldehyde substrate; AID 1030, 2008; Potency, µM (highest dose often 75.3 µM), for inactives: at the top dose activity, negative = inhibition, usual class: inhibitors; Aldehyde dehydrogenase 1A1 (Homo sapiens), P00352; active = well fitted inhibition curve with a large enough effect, not every such curve was filed as active; inconclusive = small, poorly fitted or top-dose-only effect, or another doubt; inactive = no such curve, though single readings can be large or run the other way;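 also: potency is read from the fitted curve at half-maximal effect; plate controls were no enzyme wells and a reference inhibitor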
# Target sequence (P00352 whole entry, looked up): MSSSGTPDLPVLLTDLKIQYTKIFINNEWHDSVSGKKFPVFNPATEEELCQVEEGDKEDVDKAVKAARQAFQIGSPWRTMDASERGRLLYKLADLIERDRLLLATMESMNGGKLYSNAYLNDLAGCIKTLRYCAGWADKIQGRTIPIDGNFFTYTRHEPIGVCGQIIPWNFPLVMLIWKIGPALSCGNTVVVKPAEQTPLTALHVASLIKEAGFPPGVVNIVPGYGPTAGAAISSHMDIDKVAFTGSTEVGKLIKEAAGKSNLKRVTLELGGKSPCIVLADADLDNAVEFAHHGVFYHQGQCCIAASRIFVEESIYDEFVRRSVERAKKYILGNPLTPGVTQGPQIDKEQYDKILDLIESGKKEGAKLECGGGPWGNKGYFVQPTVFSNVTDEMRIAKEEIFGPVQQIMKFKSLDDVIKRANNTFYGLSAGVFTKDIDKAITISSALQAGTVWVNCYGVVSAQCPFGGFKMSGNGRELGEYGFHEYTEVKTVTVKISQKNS
# Lamin A splicing = qHTS Assay for Modulators of Lamin A Splicing; HeLa LMNA splicing GFP/RFP minigene ratio, 48 h; Potency, µM (top dose mostly 46.1 µM), without a hit: at the highest dose ratio change, negative = inhibition, actives largely listed as inhibitors; hit rate 0.01% among 200,000; AID 1487, 2009; active = well fitted inhibition curve with a large enough effect in the signal ratio, with a control signal flat, not every such curve was filed as active; inconclusive = small, poorly fitted or top-dose-only effect, or effect the other way, or a change in a side signal; the % refers to the signal ratio; also: potency is read from the fitted curve at half-maximal effect; % is scaled to controls: 0 for no effect and ±100 for the full control effect
#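 S3 HeLa stable clones carrying a lamin A-EGFP splicing minigene plus DsRed2 were seeded at 600 cells/well in Opti-MEM with 2% FBS, pin-dosed and incubated 48 h at 37°C. Acumen cytometry (488 nm) gave the GFP/RFP total-intensity ratio.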
# G9a inh = qHTS Assay for Inhibitors of Histone Lysine Methyltransferase G9a | G9a H3K9 monomethylation, AlphaScreen, 2 h | Histone-lysine N-methyltransferase EHMT2 (Homo sapiens), Q96KQ7 | Potency, µM (series often up to 102 µM), without a hit: at the top dose activity, negative = inhibition, actives largely listed as inhibitors | hit rate 8.8% among 350,000; also: potency is read from the fitted curve at half-maximal effect; % is scaled to controls: 0 for no effect and ±100 for the full control effect; nearly all actives have a fitted effect of over 75% in size
# Target sequence (Q96KQ7 913-1193 limits assumed): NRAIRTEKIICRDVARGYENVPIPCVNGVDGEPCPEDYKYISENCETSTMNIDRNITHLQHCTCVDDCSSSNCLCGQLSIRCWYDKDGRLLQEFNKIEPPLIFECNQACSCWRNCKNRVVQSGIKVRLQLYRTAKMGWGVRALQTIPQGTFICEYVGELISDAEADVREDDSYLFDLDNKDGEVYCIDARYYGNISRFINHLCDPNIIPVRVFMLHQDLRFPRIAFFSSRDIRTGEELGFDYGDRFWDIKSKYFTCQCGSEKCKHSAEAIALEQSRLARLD
#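 Methyltransferase reactions run at room temperature for 2 h (20 nM enzyme, 500 nM biotin-H3K9 peptide, 20 uM SAM) after a 15 min compound preincubation; product detected by AlphaScreen beads and anti-H3K9me1 antibody.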
# Sfp inh = qHTS Assay for Inhibitors of Bacillus subtilis Sfp phosphopantetheinyl transferase (PPTase); 4'-phosphopantetheinyl transferase ffp (Bacillus subtilis), Q9F4F7; Biochemical Sfp PPTase activity, qHTS; Potency, µM, for the others: largest response in the series, negative = inhibition, usual class: inhibitors; hit rate 3.5% among 310,000; AID 1490, 2009;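 also: the enzyme is Sfp with the accession as filed and its product quenches rhodamine fluorescence; potency is read from the fitted curve at half-maximal effect; 0% = enzyme reaction without inhibitor and -100% = no enzyme wells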
#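 Buffer: 50 mM Hepes-Na pH 7.6, 10 mM MgCl2, 0.01% Nonidet P-40, 0.01% BSA. Enzyme 15 nM, pre-exposed to compound 15 min; substrates then added and fluorescence change tracked over 30 min.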
# Numbers without * were called inactive; u = inconclusive; x = not tested or not shown; [ ] = dose if it differs, or a comment. Unless noted, calls follow the shape of the dose curve; as a rule, active = well fitted curve in the direction sought with a large enough effect; inconclusive = small, poorly fitted or top-dose-only effect, or another doubt; inactive = no such curve, though single readings can be large; an effect the other way counts as inactive or inconclusive.
SMILES,miR-21 reporter,KDM4E inh,ALDH1A1 inh,Lamin A splicing,G9a inh,Sfp inh
Cc1nc(NS(=O)(=O)c2ccccc2C)c2c3c(sc2n1)CCC3,-3%,u,u,6%,45µM*,9%
Cc1cc([N+](=O)[O-])ccc1NC(=O)c1csc(C)c1C,-36%,x,x,x,u,5%
O=C(c1ccc(CSc2nc3ccncc3n2Cc2ccccc2F)cc1)N1CCCCCC1,-12%,x,x,x,u,x
COC(=O)c1ccc(NC(=O)CC2C(=O)N(c3cccc(C)c3)C(=O)N2C2CCCC2)cc1 (stereo not given),3%,x,x,x,7.1µM*,x
C=CCOC(=O)C1=C(C)NC(SCC(=O)OCC)=C(C#N)C1c1ccc(O)c(OC)c1 (stereo not given),-17%,-19%,u,12%,32µM*,-16%
Cc1cc(/C=C(\C#N)C(=O)OCC(=O)Nc2ccc(OC(F)F)cc2)c(C)n1CC(C)C,-20%,1%,u,-14%,6%[59 µM],9%
CCn1cc(C(=O)NC(=S)Nc2cccc(O)c2)cn1,-40%,1%,-1%,20%,11µM*,79µM*
Cc1c(C#N)c(O)[nH]c(=O)c1N=Nc1ccc(Br)cc1C(=O)O,1%,x,x,x,45µM*,-16%
O=C(O)c1ccc(Cn2cc(/C=C\[N+](=O)[O-])c3ccccc32)o1,-1%,x,x,x,40µM*,-26%
CC(C)CC(NC(=O)C1CCCCC1)C(=O)Nc1cccc(C(F)(F)F)c1 (stereo not given),-3%,x,x,x,-2%[59 µM],x
CC(C)(C)c1cc(C(=O)CCN2CCOCC2)cc(C(C)(C)C)c1O,10%,x,x,x,50µM*,-9%
CCOc1cccc2cc(-c3nnc(Nc4ccc(F)c(Cl)c4)s3)c(=O)oc12,0%,x,x,u,11%[59 µM],x
Cc1ccccc1C(=O)Nc1ccc(N2CCCC2)cc1,-36%,-8%,u,0%[46 µM],3.2µM*,-17%
O=C(c1ccc(CS(=O)c2ccccc2Cl)o1)N1CCN(c2ccccn2)CC1 (stereo not given),21%,x,x,x,89µM*,6%
Cc1ccc(NC(=S)N(C)N)cc1Cl,-10%,7%,-8%,-1%[46 µM],32µM*,-14%
CCCN1Cc2cccc(C(=O)NCc3ccc4c(c3)OCO4)c2C1=O,-2%,-8%,14µM*,3%,-10%[59 µM],-5%
COc1cccc(/C=c2\sc3nc(-c4cccs4)nn3c2=O)c1OC,-3%,0%,4%,4%,-42%[59 µM],1%
COc1cc(OC)c(OC)cc1CNCc1ccc2c(c1)OCO2,-4%,x,x,x,45µM*,0%
O=C(O)[C@@H]1[C@@H]2O[C@H]([C@@H](Br)[C@H]2Br)[C@H]1C(=O)O,x,x,-2%[13.5 µM],x,x,x
c1cc2c3c(cccc3c1)NC1(CCCCC1)N2,2%,3.2µM*,1%,17%,1.1µM*,-12%
CCN1CCN(c2cc(C)c3cc(NC(=O)CCC(=O)N4CCN(c5ccccc5)CC4)ccc3n2)CC1,-3%,x,x,x,79µM*,14%
CC1(C(=O)NNC(=O)c2ccc(=O)oc2)CC1Br (stereo not given),-6%,u,u,x,50µM*,19%
COc1ccccc1NC(=S)NCc1ccc(S(N)(=O)=O)cc1,-2%,10%,2%,-17%,u,10%
Cc1nc(N=Nc2cc([N+](=O)[O-])ccc2Cl)c(COP(=O)(O)O)c(C=O)c1O,x,x,x,x,x,-21%
COc1ccccc1NC(=O)N(Cc1ccco1)C1CCN(C(C)=O)CC1,-1%,x,x,9%[46 µM],6%[59 µM],x
SMILES,miR-21 reporter,KDM4E inh,ALDH1A1 inh,Lamin A splicing,G9a inh,Sfp inh
Cc1sc2nc(CSCC(=O)Nc3ccc(N4CCOCC4)cc3)[nH]c(=O)c2c1C,8%,-13%,11µM*,x,-10%,u
CC[n+]1c(/C=C/N(C)c2ccccc2)n(-c2ccccc2)c2ccc(-c3nc4ccccc4s3)cc21,u,x,x,x,25µM*,45µM*
CCOC(=O)N1CCN(S(=O)(=O)/C=C/c2ccccc2)CC1,-3%,-14%,2%,-2%,15%,10%
Cc1ccc(S(=O)(=O)NCc2ccc3c(c2)cc(C)n3C)cc1,-5%,-15%,20µM*,-17%,u,8%
COc1ccc(S(=O)(=O)N2CCN(Cc3cc(OC)c(OC)c(OC)c3)CC2)cc1,17%,x,x,x,x,-28%
Cc1ccc(-n2[nH]c(C)c(C=Nc3ccc(S(=O)(=O)Nc4nccs4)cc3)c2=O)cc1C,-17%,1%,4%,-3%,-3%[59 µM],5%
CCC(C)NC(=O)c1ccccc1NC(=O)CN1C(=O)c2cccc3cccc1c23 (stereo not given),-13%,x,x,x,26%[59 µM],x
COc1ccccc1NC(=O)c1cc2ccc(O)cc2o/c1=N\O,-22%,u,-9%,u,u,-10%
COc1ccc(C(C)=O)cc1COC(=O)c1cnc(C)cn1,-4%,7%,-5%,9%,u,11%
Cc1cc(S(=O)(=O)N2CCC(N3CCCCC3)CC2)ccc1-n1cnnn1,-6%,0%,0.028µM*,13%,50µM*,1%
COC(=O)[C@@]1(Cc2ccc(F)cc2)[C@H]2c3cc(C(=O)N4CCCC4)n(CCO)c3C[C@H]2CN1C(=O)c1ccccc1,-3%,2%,5%,12%,u,0%
COc1ccc(-n2c(CN3CCC(C)CC3)nc3ccc([N+](=O)[O-])cc3c2=O)c(OC)c1,-1%,-20%,u,x,u,25µM*
CCCCN(C(=O)c1cccc(S(=O)(=O)N2CCN(C)CC2)c1)c1c(N)n(CCC)c(=O)[nH]c1=O,x,x,x,x,-29%,x
CCc1ccc(S(=O)(=O)NCc2ccc3c(c2)CCN3C(=O)c2ccc(C)cc2)cc1,0%,x,x,-6%[46 µM],10%[59 µM],x
Cc1ccsc1C(=O)N1CC(=O)Nc2ccccc21,26%,-5%,-2%,-17%,-12%,11%
O=C1CC(N2CCOCC2)C(=O)N1c1cccc(Cl)c1 (stereo not given),0%,-1%,u,-1%,45µM*,9%
COc1ccc(S(=O)(=O)Nc2ccccc2C(=O)NCc2cccnc2)cc1OC,-2%,x,x,x,6%,10%
O=C1C(=Cc2cccn2-c2ccccc2)C(=O)c2ccccc21,-2%,-16%,u,-2%,3.5µM*,u
